Test results as given in ChEMBL document CHEMBL1961873, “Compounds: GSK PKIS; Assays: Nanosyn kinase panel” (2012).
Several values for one entry are separate records, joined by “and”; a condition that tells them apart may be missing. Identical values can stand only once.

Columns and labels:
[1] = target: CDK3/Cyclin E (Homo sapiens) (UniProt P24864+Q00526); conditions: at 1 µM;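 further: each figure is a mean percent inhibition of the CDK3/cyclin E complex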
[2] = target: Cyclin-dependent kinase 4 (Homo sapiens) (UniProt P11802); conditions: at 0.1 µM
Sequence of Cyclin-dependent kinase 4 (Homo sapiens) (P11802 whole entry): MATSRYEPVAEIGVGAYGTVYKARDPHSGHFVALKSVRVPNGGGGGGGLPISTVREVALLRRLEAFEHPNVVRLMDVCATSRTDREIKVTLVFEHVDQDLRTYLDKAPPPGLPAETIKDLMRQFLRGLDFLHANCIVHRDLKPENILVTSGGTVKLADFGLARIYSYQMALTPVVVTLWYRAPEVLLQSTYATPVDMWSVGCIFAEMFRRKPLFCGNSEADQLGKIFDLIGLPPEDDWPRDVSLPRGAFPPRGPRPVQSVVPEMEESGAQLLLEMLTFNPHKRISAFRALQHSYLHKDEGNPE

[3] = target: Cyclin-dependent kinase 4 (Homo sapiens) (UniProt P11802); conditions: at 1 µM
[4] = target: Cyclin-dependent kinase 5 (Homo sapiens) (UniProt Q00535); conditions: at 0.1 µM
Sequence of Cyclin-dependent kinase 5 (Homo sapiens) (Q00535 whole entry, looked up): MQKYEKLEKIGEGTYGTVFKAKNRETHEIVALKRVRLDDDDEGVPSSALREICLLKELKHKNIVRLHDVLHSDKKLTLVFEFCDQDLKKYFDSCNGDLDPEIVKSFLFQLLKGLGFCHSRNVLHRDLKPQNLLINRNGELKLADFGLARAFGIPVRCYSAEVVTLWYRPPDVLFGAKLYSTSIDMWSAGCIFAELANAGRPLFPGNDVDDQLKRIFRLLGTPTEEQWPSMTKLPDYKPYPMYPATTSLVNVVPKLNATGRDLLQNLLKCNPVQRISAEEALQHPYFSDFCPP

[5] = target: Cyclin-dependent kinase 5 (Homo sapiens) (UniProt Q00535); conditions: at 1 µM
[6] = target: Cyclin-dependent kinase 6 (Homo sapiens) (UniProt Q00534); conditions: at 0.1 µM
Sequence of Cyclin-dependent kinase 6 (Homo sapiens) (Q00534 whole entry): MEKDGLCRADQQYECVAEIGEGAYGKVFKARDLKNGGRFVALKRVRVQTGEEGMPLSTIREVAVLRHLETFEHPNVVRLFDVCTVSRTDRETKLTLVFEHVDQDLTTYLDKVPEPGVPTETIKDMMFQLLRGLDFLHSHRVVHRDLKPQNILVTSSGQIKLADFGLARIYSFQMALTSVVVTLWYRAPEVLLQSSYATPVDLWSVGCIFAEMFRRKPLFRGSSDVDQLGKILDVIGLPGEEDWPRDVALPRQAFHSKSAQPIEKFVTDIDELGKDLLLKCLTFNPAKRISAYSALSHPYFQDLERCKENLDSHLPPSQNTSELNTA

[7] = target: Cyclin-dependent kinase 6 (Homo sapiens) (UniProt Q00534); conditions: at 1 µM
[8] = target: Dual specificity protein kinase CLK2 (Homo sapiens) (UniProt P49760); conditions: at 0.1 µM
Sequence of Dual specificity protein kinase CLK2 (Homo sapiens) (P49760 whole entry, looked up): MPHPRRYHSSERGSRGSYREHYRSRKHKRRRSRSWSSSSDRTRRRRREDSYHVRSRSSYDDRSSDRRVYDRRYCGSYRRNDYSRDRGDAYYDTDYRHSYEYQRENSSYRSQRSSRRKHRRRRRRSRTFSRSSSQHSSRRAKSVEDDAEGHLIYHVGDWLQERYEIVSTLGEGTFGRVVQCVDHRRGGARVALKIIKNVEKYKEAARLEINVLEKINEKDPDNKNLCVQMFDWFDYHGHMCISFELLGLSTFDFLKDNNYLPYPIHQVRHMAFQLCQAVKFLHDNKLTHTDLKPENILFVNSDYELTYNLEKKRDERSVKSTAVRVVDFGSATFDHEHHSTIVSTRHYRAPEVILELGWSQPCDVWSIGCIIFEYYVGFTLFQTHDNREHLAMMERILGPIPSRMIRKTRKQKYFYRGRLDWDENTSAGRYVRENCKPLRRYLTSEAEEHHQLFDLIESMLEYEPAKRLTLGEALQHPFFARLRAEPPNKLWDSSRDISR

[9] = target: Dual specificity protein kinase CLK2 (Homo sapiens) (UniProt P49760); conditions: at 1 µM
[10] = target: Dual specificity protein kinase CLK3 (Homo sapiens) (UniProt P49761); conditions: at 0.1 µM
Sequence of Dual specificity protein kinase CLK3 (Homo sapiens) (P49761 whole entry, looked up): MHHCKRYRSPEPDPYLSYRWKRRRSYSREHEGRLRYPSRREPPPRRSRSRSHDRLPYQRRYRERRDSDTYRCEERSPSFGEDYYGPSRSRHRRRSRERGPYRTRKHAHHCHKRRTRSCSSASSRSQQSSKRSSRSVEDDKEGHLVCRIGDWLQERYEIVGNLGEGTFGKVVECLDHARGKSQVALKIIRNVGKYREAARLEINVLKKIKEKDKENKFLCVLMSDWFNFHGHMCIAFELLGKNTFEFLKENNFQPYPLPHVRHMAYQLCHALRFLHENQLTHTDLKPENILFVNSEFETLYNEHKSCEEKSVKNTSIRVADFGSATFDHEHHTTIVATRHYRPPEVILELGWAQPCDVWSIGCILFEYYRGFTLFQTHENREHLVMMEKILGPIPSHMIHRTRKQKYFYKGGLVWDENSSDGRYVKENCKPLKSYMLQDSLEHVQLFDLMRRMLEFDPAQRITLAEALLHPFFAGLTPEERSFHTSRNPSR

[11] = target: Dual specificity protein kinase CLK3 (Homo sapiens) (UniProt P49761); conditions: at 1 µM
[12] = target: Dual specificity tyrosine-phosphorylation-regulated kinase 1A (Homo sapiens) (UniProt Q13627); conditions: at 0.1 µM
[13] = target: Dual specificity tyrosine-phosphorylation-regulated kinase 1A (Homo sapiens) (UniProt Q13627); conditions: at 1 µM
[14] = target: Dual specificity tyrosine-phosphorylation-regulated kinase 1B (Homo sapiens) (UniProt Q9Y463); conditions: at 0.1 µM
Sequence of Dual specificity tyrosine-phosphorylation-regulated kinase 1B (Homo sapiens) (Q9Y463 whole entry, looked up): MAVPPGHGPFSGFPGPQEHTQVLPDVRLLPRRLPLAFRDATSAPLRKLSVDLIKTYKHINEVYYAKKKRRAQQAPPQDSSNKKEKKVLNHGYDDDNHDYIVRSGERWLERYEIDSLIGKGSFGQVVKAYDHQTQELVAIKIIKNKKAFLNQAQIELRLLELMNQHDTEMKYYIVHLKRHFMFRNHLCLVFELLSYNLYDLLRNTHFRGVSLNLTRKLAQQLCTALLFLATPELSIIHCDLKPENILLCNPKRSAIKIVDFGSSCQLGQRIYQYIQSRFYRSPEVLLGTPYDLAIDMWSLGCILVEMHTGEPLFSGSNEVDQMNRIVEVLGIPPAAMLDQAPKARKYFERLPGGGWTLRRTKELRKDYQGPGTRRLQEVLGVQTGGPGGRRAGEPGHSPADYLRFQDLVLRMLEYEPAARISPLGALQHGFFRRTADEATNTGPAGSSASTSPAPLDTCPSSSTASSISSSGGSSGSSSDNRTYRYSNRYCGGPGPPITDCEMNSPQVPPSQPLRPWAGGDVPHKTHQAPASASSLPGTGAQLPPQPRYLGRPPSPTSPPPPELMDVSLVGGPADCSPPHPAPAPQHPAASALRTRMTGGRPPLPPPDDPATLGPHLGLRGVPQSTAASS

[15] = target: Dual specificity tyrosine-phosphorylation-regulated kinase 1B (Homo sapiens) (UniProt Q9Y463); conditions: at 1 µM
[16] = target: T1, Dual specificity tyrosine-phosphorylation-regulated kinase 2 (Homo sapiens) (UniProt Q92630); conditions: at 0.1 µM
T1 sequence (whole entry): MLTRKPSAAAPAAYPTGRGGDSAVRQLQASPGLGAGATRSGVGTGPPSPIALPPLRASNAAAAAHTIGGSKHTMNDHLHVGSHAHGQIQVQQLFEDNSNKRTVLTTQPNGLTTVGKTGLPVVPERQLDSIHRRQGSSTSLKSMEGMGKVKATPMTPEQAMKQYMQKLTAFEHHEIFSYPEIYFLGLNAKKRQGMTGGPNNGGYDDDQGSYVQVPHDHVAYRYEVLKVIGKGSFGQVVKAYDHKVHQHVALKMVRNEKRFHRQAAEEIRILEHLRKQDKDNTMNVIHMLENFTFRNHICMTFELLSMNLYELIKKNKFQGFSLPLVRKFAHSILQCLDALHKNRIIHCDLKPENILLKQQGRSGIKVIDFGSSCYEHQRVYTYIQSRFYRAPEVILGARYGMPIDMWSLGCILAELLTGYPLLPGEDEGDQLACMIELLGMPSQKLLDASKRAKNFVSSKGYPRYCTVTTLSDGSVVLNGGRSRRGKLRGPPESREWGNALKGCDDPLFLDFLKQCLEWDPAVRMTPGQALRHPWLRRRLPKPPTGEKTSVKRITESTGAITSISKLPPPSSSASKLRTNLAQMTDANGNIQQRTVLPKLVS

[17] = target: T1, Dual specificity tyrosine-phosphorylation-regulated kinase 2 (Homo sapiens); conditions: at 1 µM
[18] = target: Glycogen synthase kinase-3 alpha (Homo sapiens) (UniProt P49840); conditions: at 0.1 µM
Sequence of Glycogen synthase kinase-3 alpha (Homo sapiens) (P49840 2-483 limits assumed): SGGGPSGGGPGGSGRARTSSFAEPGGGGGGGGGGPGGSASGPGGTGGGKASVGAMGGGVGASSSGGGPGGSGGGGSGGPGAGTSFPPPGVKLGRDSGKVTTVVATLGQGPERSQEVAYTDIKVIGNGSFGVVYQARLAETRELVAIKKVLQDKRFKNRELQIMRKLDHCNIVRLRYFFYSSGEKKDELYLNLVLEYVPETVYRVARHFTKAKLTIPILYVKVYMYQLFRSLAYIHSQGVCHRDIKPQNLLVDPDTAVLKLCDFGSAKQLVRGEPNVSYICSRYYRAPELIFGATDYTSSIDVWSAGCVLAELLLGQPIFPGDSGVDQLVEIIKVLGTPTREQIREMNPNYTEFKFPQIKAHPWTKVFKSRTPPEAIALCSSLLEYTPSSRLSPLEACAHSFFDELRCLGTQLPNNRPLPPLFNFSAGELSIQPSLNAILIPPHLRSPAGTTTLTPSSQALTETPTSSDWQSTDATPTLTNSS

[19] = target: Glycogen synthase kinase-3 alpha (Homo sapiens) (UniProt P49840); conditions: at 1 µM
[20] = target: Glycogen synthase kinase-3 beta (Homo sapiens) (UniProt P49841); conditions: at 0.1 µM;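 further: values are mean percent inhibition of GSK3B activity, from the GSK Published Kinase Inhibitor Set (PKIS) screening dataset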
Sequence of Glycogen synthase kinase-3 beta (Homo sapiens) (P49841 whole entry, looked up): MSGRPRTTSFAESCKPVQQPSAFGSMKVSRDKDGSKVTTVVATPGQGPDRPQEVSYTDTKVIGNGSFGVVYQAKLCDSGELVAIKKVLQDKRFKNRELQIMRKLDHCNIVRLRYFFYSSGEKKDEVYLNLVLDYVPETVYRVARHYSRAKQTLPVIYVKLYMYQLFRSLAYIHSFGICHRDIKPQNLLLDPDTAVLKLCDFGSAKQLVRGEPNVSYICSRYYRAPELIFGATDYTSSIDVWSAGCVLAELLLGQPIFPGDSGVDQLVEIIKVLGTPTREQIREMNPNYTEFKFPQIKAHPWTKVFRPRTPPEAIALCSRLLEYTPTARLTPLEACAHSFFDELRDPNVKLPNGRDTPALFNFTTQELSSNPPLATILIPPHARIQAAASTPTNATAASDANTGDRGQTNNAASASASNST

Sequence of CDK3/Cyclin E (Homo sapiens) (P24864 whole entry, looked up): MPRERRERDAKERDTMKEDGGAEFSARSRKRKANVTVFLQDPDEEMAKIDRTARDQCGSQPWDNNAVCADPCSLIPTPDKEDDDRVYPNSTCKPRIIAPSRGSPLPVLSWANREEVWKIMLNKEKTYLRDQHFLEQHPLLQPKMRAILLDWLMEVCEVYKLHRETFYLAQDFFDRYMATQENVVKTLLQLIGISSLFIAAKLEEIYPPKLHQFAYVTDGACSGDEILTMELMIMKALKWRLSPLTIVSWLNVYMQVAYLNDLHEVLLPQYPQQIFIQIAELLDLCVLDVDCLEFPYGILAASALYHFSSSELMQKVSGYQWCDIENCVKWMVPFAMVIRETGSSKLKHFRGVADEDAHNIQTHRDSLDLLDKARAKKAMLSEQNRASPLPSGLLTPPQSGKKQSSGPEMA
Sequence of CDK3/Cyclin E (Homo sapiens) (Q00526 whole entry, looked up): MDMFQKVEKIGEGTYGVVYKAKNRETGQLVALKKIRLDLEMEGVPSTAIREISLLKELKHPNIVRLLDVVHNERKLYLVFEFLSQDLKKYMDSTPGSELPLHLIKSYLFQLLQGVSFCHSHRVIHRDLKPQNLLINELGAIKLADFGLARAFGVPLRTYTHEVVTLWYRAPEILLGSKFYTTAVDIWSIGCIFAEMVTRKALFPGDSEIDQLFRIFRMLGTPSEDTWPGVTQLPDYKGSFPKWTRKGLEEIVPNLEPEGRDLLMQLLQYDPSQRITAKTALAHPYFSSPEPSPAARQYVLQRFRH

SMILES	inhibition [1]	inhibition [2]	inhibition [3]	inhibition [4]	inhibition [5]	inhibition [6]	inhibition [7]	inhibition [8]	inhibition [9]	inhibition [10]	inhibition [11]	inhibition [12]	inhibition [13]	inhibition [14]	inhibition [15]	inhibition [16]	inhibition [17]	inhibition [18]	inhibition [19]	inhibition [20]
CS(=O)(=O)CCNCc1ccoc1-c1ccc2ncnc(Nc3ccc(OCc4ccccc4)cc3)c2c1	-1.1%	0.34%	2.91%	0.75%	1.14%	-0.43%	5.44%	0.36%	-2.93%	-0.17%	-0.94%	1.18%	2.26%	-1.48%	-0.06%	0.79%	-1.66%	4.65%	5.47%	2.8%
Cc1ccc(-c2cc3c(NC(=O)C4CC4)ncnc3o2)cc1	-0.64%	3.36%	4.97%	1.87%	3.17%	1.55%	3.23%	-0.87%	6.08%	2.11%	7.45%	4.14%	12.6%	1.1%	4.52%	2.48%	8.21%	12.4%	48.7%	7.9%
c1ccc(-c2n[nH]cc2-c2ccnc(-c3ccc(OCCn4ccnc4)cc3)c2)nc1	0.94%	1.86%	6.97%	1.11%	4.49%	1.43%	10%	0.61%	1.21%	3.95%	0.82%	3.79%	5.07%	0.31%	0.62%	-0.06%	0.1%	1.15%	3.28%	1.16%
COc1ccc2ncn(-c3cc(O[C@H](C)c4ccccc4C(F)(F)F)c(C(N)=O)s3)c2c1	-1.57%	0.47%	2.89%	0.13%	1.21%	-4.17%	-1.08%	0.34%	5.08%	-0.05%	0.85%	0.11%	2.44%	0.37%	1.63%	-0.29%	1.33%	-0.19%	4.58%	-0.14%
c1cnn2ncc(-c3ccnc(NCCCN4CCOCC4)n3)c2c1	-0.22%	2.24%	7.97%	0.21%	2.95%	-1.7%	2.95%	1.77%	6.81%	0.39%	0.72%	6.3%	33.9%	6.84%	40.3%	1.99%	5.39%	2.46%	13.1%	1.44%
Cn1c(-c2nonc2N)nc2cnccc21	2.12%	1.95%	3.9%	1.09%	7.18%	-4.08%	1.64%	2.9%	10.3%	1%	7.43%	25.1%	69.3%	11.7%	51.4%	2.37%	10.1%	10.1%	52.1%	5.71%
CS(=O)(=O)CCNCc1ccc(-c2ccc3ncnc(Nc4ccc(OCc5ccccc5)cc4)c3c2)o1	-0.81%	1.16%	2.98%	0.58%	2.07%	-1.55%	1.12%	0.03%	0.73%	0.41%	0.48%	1.93%	4.22%	-0.07%	1.88%	5.3%	2.62%	2.32%	3.44%	1.65%
COc1cccc(-n2ncc3c(N/N=C/c4ccc(C(=O)NCCN(C)C)cc4)ncnc32)c1	50.1%	40.6%	71.4%	37.9%	74.3%	47.9%	81.5%	21.6%	73.7%	5.88%	31.7%	38.1%	71.6%	17.8%	57.1%	20.9%	66.3%	71.9%	82.7%	66.3%
O=C(O[C@H]1CN[C@H](C#Cc2cc3ncnc(Nc4ccc(OCc5cccc(F)c5)c(Cl)c4)c3s2)C1)N1CCOCC1	-3.23%	2.11%	2.33%	0.49%	-0.57%	1.23%	-0.42%	-0.15%	-0.4%	2.68%	2.04%	2.71%	6.81%	-1.11%	-0.95%	3.84%	3.68%	3.45%	4.35%	2.75%
CC1(C)CC(n2cnc(-c3ccc(F)cc3)c2-c2ccnc(N)n2)CC(C)(C)N1	-0.65%	1.99%	2.08%	0.25%	0.14%	-2.02%	1.29%	0.85%	0.02%	0.82%	1.38%	1.54%	5.47%	0.78%	1.31%	0.23%	-0.37%	1.97%	5.81%	1.6%
OCCCNc1nccc(-c2c(-c3ccc(F)cc3)nn3cc(C(F)(F)F)ccc23)n1	0.86%	0.94%	3.36%	2.06%	3.96%	1.79%	5.92%	0.1%	1.15%	0.35%	0.7%	1.47%	6.36%	1.89%	3.86%	2.33%	3.97%	7.04%	18.2%	8.01%
CN1CCC(C(=O)Nc2n[nH]c3nc(-c4ccc(O)cc4)c(Br)cc23)CC1	56.1% and 53.4%	48% and 51.8%	76.6% and 78.3%	0.17% and 1.86%	13.3% and 11.5%	36.9% and 34.2%	76.5% and 74%	2.03% and 1.85%	3.04% and 2.87%	-1.53% and 0.88%	3.67% and 4.52%	9.4% and 10.2%	43.4% and 51.8%	29.6% and 27.7%	66.8% and 67%	6.68% and 6.28%	33.7% and 34%	78.2% and 80.5%	83.2% and 81.7%	–
CCS(=O)(=O)c1ccc(OC)c(Nc2ncc(-c3cccc(F)c3)o2)c1	-2.15%	2.69%	4.19%	0.21%	1.39%	3.05%	1.82%	13%	63.1%	2.49%	12.1%	4.83%	26%	0.76%	12.2%	5.21%	13.7%	2.67%	5.61%	2.72%
COc1ccc(Nc2ncc(-c3ccccc3)o2)cc1OC	22.2%	5.15%	14%	11.1%	45.7%	-1.71%	23.4%	0.23%	5.9%	2%	5.65%	8.15%	12%	9%	10.9%	0.67%	2.48%	8.4%	38.4%	7.94%
